SARS PLpro yeast = blocks SARS-CoV papain-like protease in a yeast assay; S. cerevisiae expressing SARS-CoV PLpro, growth rescue; Potency, µM (titrated, usually from 32.9 µM), hits mostly activators; hit rate 0.19% among 330,000; calls by dose curve; further: nearly all actives have a fitted effect of over 55% in size
Pf growth 48h = P. falciparum growth inhibition at 48 hours (one generation); AID 504832; hit rate 5.9% among 310,000; Potency, µM (titrated, usually from 28.7 µM), hits mostly inhibitors; P. falciparum luciferase growth in erythrocytes, 48 h
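In quantitative HTS format, infected erythrocytes bearing luciferase-reporter parasites were treated for a single generation at 37 C. Luminescence after adding detection reagent served as the growth measure.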
Sm TGR inh = blocks Schistosoma mansoni thioredoxin glutathione reductase. AID 485364. Potency, µM (titrated, usually from 114 µM), actives largely listed as inhibitors. hit rate 3% among 360,000. purified TGR, DTNB reduction, TNB absorbance 405 nm; further: nearly all actives have a fitted effect of over 60% in size
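First, TGR (20 nM dispensed) and NADPH were mixed with compound. Second, a 15 min room-temperature incubation followed. Third, further NADPH and then DTNB were added to start the reaction. Finally, TNB absorbance was monitored kinetically.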
Pf growth 96h = inhibits malaria parasite growth, 96 h. P. falciparum luciferase reporter growth, 96 h. Potency, µM (top dose mostly 28.7 µM), usual class: inhibitors. hit rate 6.9% among 320,000
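Plates of compound plus infected erythrocytes (2% hematocrit, 0.05% parasitemia final) incubate 96 hours, 37 C, 5% CO2. Detection reagent added; reduced luminescence from the parasites' luciferase reporter flags inhibition.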
Each line names hits and unclear results; the compound was inactive in the other large screens. Rows were chosen to be rich in hits. Some 12% of all compounds tested hit in one or more screens of this group. Unless noted, the call rests on the fitted dose curve; in most records, active means well fitted curve in the direction sought with a large enough effect; inconclusive means small, poorly fitted or top-dose-only effect, or another doubt; inactive means no such curve, though single readings can be large; an effect the other way counts as inactive or inconclusive.

COc1ccc(C(=O)n2nc(-c3ccco3)nc2SC)cc1OC	Sm TGR inh 10µM, Pf growth 96h inconclusive
CCOC(=O)Cn1c(CN(Cc2ccccc2)Cc2ccccc2)nc2c1c(=O)n(C)c(=O)n2C	Pf growth 48h 5.86µM, Pf growth 96h inconclusive
Nc1sc2c(c1C(=O)NC1CC1)CCCC2	none (no result: Pf growth 48h, Sm TGR inh, Pf growth 96h)
CCn1cc(CN(C)C(=O)/C=C/c2ccc([N+](=O)[O-])cc2)c(C)n1	Pf growth 96h inconclusive
CN(C)C(=O)c1ccc(NC(=O)c2ccc(-c3ccc(Cl)cc3)o2)cc1	Sm TGR inh 31.6µM, Pf growth 96h inconclusive
O=C(Cn1cc2c(n1)CCCC2)Nc1ccccc1Br	none (no result: Pf growth 48h)
c1ccc(-n2ncc3c(NCc4cccnc4)ncnc32)cc1	none
Cn1c(C(=O)NCCCN2CCN(c3ccccc3F)CC2)cc2c(=O)n(C)c3ccccc3c21	Pf growth 96h 9.3µM (no result: Pf growth 48h)
CCCCc1c(C)nc(N2CCCC2)[nH]c1=O	Pf growth 48h 6.57µM, Pf growth 96h 4.65µM
COc1ccccc1N1CC(O)=C(c2nc3ccccc3c(=O)[nH]2)C1=N	Pf growth 48h 9.3µM
CC(=O)N1CCN(CC(O)COc2ccc(Br)cc2)CC1 (stereo unspecified)	Pf growth 96h inconclusive
CCN(C(=O)Cc1c(C(=O)O)[nH]c2ccccc12)c1cc(OC)ccc1OC	SARS PLpro yeast inconclusive, Pf growth 48h inconclusive, Pf growth 96h 7.38µM
COc1ccc(/C(O)=C2/C(=O)C(=O)N(c3ccccn3)C2c2cccc(Cl)c2)cc1 (stereo unspecified)	Pf growth 48h inconclusive, Sm TGR inh inconclusive, Pf growth 96h inconclusive
Cc1cccc(S(=O)(=O)N2CN(Cc3ccco3)c3nc4ccccc4nc32)c1	Pf growth 48h inconclusive, Sm TGR inh 17.8µM, Pf growth 96h inconclusive
COc1ccc(CN(C)CC(=O)Nc2cc3oc4ccccc4c3cc2OC)c(OC)c1	Pf growth 48h inconclusive, Pf growth 96h 9.28µM
Cc1ccc(-c2nc3nc(C)cc(C)n3c2Nc2ccc3c(c2)OCCO3)cc1	none (no result: SARS PLpro yeast, Pf growth 48h, Pf growth 96h)
Cc1cccc(C2(c3cccc(C)c3)CC2C(=O)Nc2ccc([N+](=O)[O-])cc2O)c1 (stereo unspecified)	Pf growth 48h 2.1µM, Pf growth 96h inconclusive
Cc1nc(NC2=NCN(Cc3ccco3)CN2)nc2ccccc12	Pf growth 96h 1.85µM
O=C1CCCN1c1ccc(Br)cc1	none (no result: Pf growth 96h)
O=C(NCCS(=O)(=O)N1CCN(c2cccc(Cl)c2)CC1)c1ccc2c(c1)OCO2	none
Cc1ccc(N(Cc2ccccc2)C(=O)c2ccc(Cl)c(S(=O)(=O)N3CCOCC3)c2)cc1	Pf growth 48h 13µM, Pf growth 96h 9.3µM
CCN=C1SC(CC(=O)Nc2ccc(C(F)(F)F)cc2)C(=O)N1CC (stereo unspecified)	Pf growth 48h 2.6µM
CC(=O)N1c2ccc(S(=O)(=O)N(C)CC(=O)NC(C)c3ccccc3)cc2CC1C (stereo unspecified)	Pf growth 96h 9.3µM
CCc1ccc(OC)c(S(=O)(=O)N2CCN(C(=O)c3ccco3)CC2)c1	Pf growth 96h inconclusive
CCN(Cc1ccccc1)C(=O)c1cc2c(=O)oc3ccc(C)cc3c2s1	Pf growth 96h 4.65µM (no result: Pf growth 48h)
Cc1ccc(N(CC(=O)Nc2ccc(Br)c(C)c2)S(=O)(=O)c2c(C)[nH]c(=O)[nH]c2=O)cc1	Pf growth 96h inconclusive

Screens deposited in PubChem by National Center for Advancing Translational Sciences (NCATS).
